TRPV1 ag: HTS Assay for Compounds that Act as Agonists of the Vanilloid Receptor 1 | TRPV1-expressing cells, Fluo-8 calcium influx, agonist mode | 320,000 tested, 0.19% active | activation, % at 8.33 µM; in the data active = activation above about 80%; inconclusive = between about 30% and that limit; note: 0% is about no effect
Target sequence (Q8NER1 whole entry, looked up): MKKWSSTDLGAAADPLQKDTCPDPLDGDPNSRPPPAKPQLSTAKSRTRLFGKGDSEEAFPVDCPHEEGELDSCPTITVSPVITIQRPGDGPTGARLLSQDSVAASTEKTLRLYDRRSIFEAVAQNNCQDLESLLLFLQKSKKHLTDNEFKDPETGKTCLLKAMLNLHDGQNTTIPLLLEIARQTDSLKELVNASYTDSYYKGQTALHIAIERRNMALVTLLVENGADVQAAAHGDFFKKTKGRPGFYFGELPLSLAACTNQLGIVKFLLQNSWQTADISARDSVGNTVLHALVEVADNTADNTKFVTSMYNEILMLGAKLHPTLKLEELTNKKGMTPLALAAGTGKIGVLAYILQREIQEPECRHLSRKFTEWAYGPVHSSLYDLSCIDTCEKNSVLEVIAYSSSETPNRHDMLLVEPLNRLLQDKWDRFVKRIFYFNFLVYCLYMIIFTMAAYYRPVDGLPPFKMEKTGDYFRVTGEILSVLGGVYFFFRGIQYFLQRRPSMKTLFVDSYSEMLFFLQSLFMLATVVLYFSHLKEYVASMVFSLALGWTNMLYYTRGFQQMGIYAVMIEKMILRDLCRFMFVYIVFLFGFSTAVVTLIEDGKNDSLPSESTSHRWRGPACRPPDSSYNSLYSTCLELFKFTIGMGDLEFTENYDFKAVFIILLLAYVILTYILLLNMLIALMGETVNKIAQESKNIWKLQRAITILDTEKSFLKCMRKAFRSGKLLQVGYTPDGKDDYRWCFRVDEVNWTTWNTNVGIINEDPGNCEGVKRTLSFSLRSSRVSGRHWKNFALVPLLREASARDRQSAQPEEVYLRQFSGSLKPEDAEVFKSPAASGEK
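Fluo-8 calcium influx in TRPV1-expressing cells, kinetic read (ex 480/em 520 nm). Compound added and read 3 min for agonist activity, followed by capsaicin at EC20 final and 2 min further read for enhancement.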
KCNH2 3.1 block: qHTS for Inhibitors of KCHN2 3.1: Mutant qHTS. activity change, % (tested at about 1.8 µM). Potassium voltage-gated channel subfamily H member 2, brain isoform KCNH2 3.1 (human). 340,000 tested, 0.95% active. U2OS KCNH2 3.1, thallium flux FluxOr; stronger effect = lower value;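 active = maximum activity change below -70%; inconclusive = maximum activity change from -70% to -50%; inactive = maximum activity change above -50%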;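 note: thallium influx rate constant from kinetic fluorescence after stimulation buffer; % is set by controls: 0 for no effect and ±100 for the full control effect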
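FluxOr-based Tl+ influx in U2OS cells transduced with KCNH2 3.1 virus; rate constants normalized to DMSO controls.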
TRPV1 potentiator: HTS Assay for Compounds that Act as Potentiators of the Vanilloid Receptor 1. 320,000 tested, 0.02% active. Transient receptor potential cation channel subfamily V member 1 (Homo sapiens), Q8NER1. potentiation, % at 8.33 µM. TRPV1-expressing cells, Fluo-8 calcium influx, capsaicin EC20 potentiation; in the data active = potentiation above about 80%; inconclusive = between about 30% and that limit; note: 0% is about no effect
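Cells expressing TRPV1 were dye-loaded with Fluo-8 and read kinetically: 10 s baseline, 3 min after compound (agonist portion), then 2 min after EC20 capsaicin (allosteric enhancer portion). Calcium-bound dye fluorescence at 480/520 nm.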
hERG WT inh: qHTS for Inhibitors of KCHN2 3.1: Wildtype qHTS; activity change, % at 1.84 µM; U2OS, BacMam KCNH2, thallium flux FluxOr; stronger effect = lower value; 340,000 tested, 0.37% active;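 active = maximum activity change below -70%; inconclusive = maximum activity change between -70% and -50%; inactive = maximum activity change above -50%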; note: % is set by controls: 0 for no effect and ±100 for the full control effect
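U2OS cells transduced with wild-type KCNH2 virus are loaded with FluxOr dye for 45 min, and thallium flux is measured in kinetic reads before and after stimulation buffer. Rate constants are normalized to DMSO controls.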
* hit, by the source's call; ? = inconclusive; · = no result given. Shown are actives, neighbours in structure and some others; about 1.2% of the full set was active somewhere.

SMILES	TRPV1 ag	KCNH2 3.1 block	TRPV1 potentiator	hERG WT inh
Cn1c(O)c(C=Nc2ccccc2)c(=O)n(C)c1=O	2	-2	0	8
N/C(=N/[N+](=O)[O-])N1CCN(C(=O)Oc2ccc([N+](=O)[O-])cc2)CC1	-3	2	-1	7
COc1nc(NC(C)C)nc(NC(C)C)n1	-3	13	20	-3
CN(N=O)c1cc(O)ccc1O	-1	·	-7	·
COC(=O)C1=C(c2cccc(OC)c2OC)C[C@@H]2CC[C@H]1N2C(=O)NCc1ccc(F)cc1	·	-126*	·	-1
O=C(CN1CC=C(c2ccccc2)CC1)NC(=O)NCc1ccco1	-1	-90*	-8	-8
Cc1nc2ccccc2n1C1CCN(Cc2nnnn2CCc2ccccc2)CC1	-3	-82*	16	-23
CCn1c(O)c(C(c2ccccn2)c2c(O)n(CC)c(=S)[nH]c2=O)c(=O)[nH]c1=S	·	-2	·	-12
COC(=O)C1=C(c2ccc(C(C)=O)cc2)C[C@@H]2CC[C@H]1N2C(=O)N1CCCC1	-4	-90*	-5	2
NS(=O)(=O)OC(CCc1ccccc1)C(Cl)(Cl)Cl (configuration not stated)	-1	-11	11	-9
CS(=O)(=O)c1ccc(C2=C(CNC(=O)c3cccnc3)[C@H]3CC[C@@H](C2)N3Cc2ccccc2)cc1	·	?	·	-26
O=C(NCC1=C(c2ccc3ccccc3c2)C[C@@H]2CC[C@H]1N2Cc1ccco1)c1cccnc1	·	-21	·	1
CC(Cc1ccccc1)NCC(=O)Nc1cc(N(C)C)nc2ccccc12 (configuration not stated)	17	-100*	-16	2
COc1cc(CC(=O)N2C[C@H]3C[C@@H](C2)c2cccc(=O)n2C3)cc(OC)c1OC	3	1	-1	-199*
CCC(=Nc1ccc2c(c1)CCC2)c1c(O)n(C)c(=O)n(C)c1=O	0	4	5	-1
COc1ccc(OC)c(NP(=O)(Oc2ccc(Cl)cc2)Oc2ccc(Cl)cc2)c1	?	7	-1	-11
Cc1nc2cc(C(F)(F)F)ccc2n1C1CCN(Cc2nnnn2Cc2ccc3c(c2)OCO3)CC1	6	-77*	-9	-16
O=P(Nc1ccccc1)(Oc1ccccc1)Oc1ccccc1	20	7	-4	28
COC(=O)C1=C(c2ccc(C(C)=O)cc2)C[C@@H]2CC[C@H]1N2C(=O)N1CCCCC1	1	-5	-3	13
O=[N+]([O-])c1cccc(CN2CCN(Cc3ccc(Cl)cc3)CC2)c1	2	-84*	4	-9
O=S(=O)(c1ccccc1)N1CCN2CCCC2C1 (configuration not stated)	2	2	13	-2
Cc1ccc(-c2nc(N(C)C3CCN(C)CC3)c3ccccc3n2)cc1	3	8	-1	-3
COC(=O)C(O)(c1ccc(NC(=O)c2cccs2)c(C)c1)C(F)(F)F (configuration not stated)	11	0	-3	-18
C[C@@H]1CN([C@@H](C)CO)C(=O)CCCn2nncc2CO[C@@H]1CN(C)C(=O)Oc1ccccc1	·	9	·	6
CS(=O)(=O)c1ccc(C2=C(CNC(=O)c3ccc([N+](=O)[O-])cc3)[C@H]3CC[C@@H](C2)N3Cc2ccccc2)cc1	·	-101*	·	-86*
SMILES	TRPV1 ag	KCNH2 3.1 block	TRPV1 potentiator	hERG WT inh
O=c1cc(CN2CCNCC2)nc2sccn12	0	6	-5	-4
CC(C)(CN)CC(=O)O	-4	8	4	-254*
CS(=O)(=O)c1ccc(C2=C(CNC(=O)c3ccc([N+](=O)[O-])cc3)[C@H]3CC[C@@H](C2)N3CCOc2ccccc2)cc1	·	-110*	·	-92*
CN1CC=C(/C=C/c2ccc(-c3ccccc3)cc2)CC1	2	-90*	-1	8
CN1CCN(Cc2cc(=O)n3ccsc3n2)CC1	0	-81*	?	6
C=CCN1C(=O)C2(C(C(=O)OCC)=C(N)Oc3ccccc32)c2c1c1ccccc1oc2=O (configuration not stated)	11	-109*	-18	-3
O=C(c1cc([N+](=O)[O-])ccc1N1CCNCC1)N1CCOCC1	2	0	-11	-3
FC(F)(F)c1ccc2c(c1)ncn2C1CCN(Cc2nnnn2C2CCCCC2)CC1	-3	?	27	7
CCOC(=O)C1(CCc2ccccc2)CCN(Cc2cccc3cnccc23)CC1	-4	?	-6	5
O=P(NC(c1ccccc1)c1ccccc1)(Oc1ccccc1)Oc1ccccc1	19	-88*	-5	23
Cc1ccc(S(=O)(=O)c2nc(-c3ccccc3Cl)oc2N(C)C2CCN(C)CC2)cc1	·	-80*	·	?
CCC(=Nc1ccc2c(c1)CCC2)c1c(O)n(-c2ccc(OC)cc2)c(=O)[nH]c1=O	3	4	-8	-104*
Cc1ccc(C(=O)N[C@@H](C)CN2C3=NC[C@H](Cc4ccccc4)N3C[C@H]2Cc2ccc(O)cc2)cc1Br	-2	-12	?	-85*
COC(=O)C1=C(C)NC(=S)NC1c1ccc(N(CCCl)CCCl)cc1Cl (configuration not stated)	·	·	·	-13
Fc1ccc2c(c1)nnn2C1CCN(Cc2nnnn2CCc2ccccc2)CC1	5	-1	-4	1
CCCSP1(=S)NCCCO1 (configuration not stated)	0	12	5	2
CC(C)COC(=O)N1Cc2ccccc2-n2nncc2C1	·	-6	·	-3
COc1ccc(CN2CCN(C(=O)COc3ccc4ccccc4c3)CC2)c(OC)c1	23	-93*	-7	-24
CCCOc1ccccc1NP(=O)(Oc1ccccc1)Oc1ccccc1	?	-2	-7	10
CN(C)CCSCc1nnc2n1-c1ccc(Cl)cc1C(c1ccccc1Cl)=NC2	·	-76*	·	-32
COC(=O)C1=C(c2ccc(F)cc2OCc2ccccc2)C[C@@H]2CC[C@H]1N2C(=O)NCc1ccc(F)cc1	12	-36	-8	-12
O=C(NCC1=C(c2cccc3ccccc23)C[C@@H]2CC[C@H]1N2Cc1ccco1)c1ccc([N+](=O)[O-])cc1	·	-93*	·	-24
OC(c1cccc(Cl)c1)(c1cccc(Cl)c1)C1CN2CCC1CC2 (configuration not stated)	14	-86*	-9	?

Source: PubChem
